The results in this text go back to publication PMC7862700, “An all-to-all approach to the identification of sequence-specific readers for epigenetic DNA modifications on cytosine”.

Assay in all cases: DAPPL (digital affinity profiling via proximity ligation, sequencing); 10 mM Tris-HCl pH 7.5, 50 mM NaCl, 1 mM DTT, 4% glycerol, room temperature, 30 min; GST-TFs on glutathione beads, 16-mer random dsDNA library, 0.1% formaldehyde crosslink after washing; high values mean tight binding
The target of one experiment is T1, FLI1 (Homo sapiens, UniProt Q01543 1-452).
T1 sequence: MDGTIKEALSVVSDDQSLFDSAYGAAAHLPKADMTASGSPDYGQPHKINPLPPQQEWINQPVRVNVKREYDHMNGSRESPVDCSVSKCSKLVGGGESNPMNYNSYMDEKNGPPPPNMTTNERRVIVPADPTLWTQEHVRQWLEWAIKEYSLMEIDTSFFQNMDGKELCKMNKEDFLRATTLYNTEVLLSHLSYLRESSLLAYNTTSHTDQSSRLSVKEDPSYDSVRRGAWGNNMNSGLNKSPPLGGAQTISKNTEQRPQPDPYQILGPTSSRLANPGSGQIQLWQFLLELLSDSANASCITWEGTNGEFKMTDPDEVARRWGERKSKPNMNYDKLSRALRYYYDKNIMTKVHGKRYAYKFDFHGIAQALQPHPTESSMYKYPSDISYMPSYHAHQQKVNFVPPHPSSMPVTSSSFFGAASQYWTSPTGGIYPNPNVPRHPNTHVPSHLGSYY
The following applies: protein: recombinant; tags: N-terminal GST; dsDNA, one strand shown. The procedure, abridged: (§1)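 In yeast, human transcription factors were expressed with a GST fusion, then pulled down on glutathione beads and given DNA barcodes. Pooled with a tag-only sample, they were exposed to 200 nmole of a 16-mer random double-stranded DNA library (Tris/NaCl/DTT/glycerol buffer, room temperature, 30 min), washed, crosslinked with 0.1% formaldehyde, proximity-ligated using BsaI/T4 ligase for 1 h at 37 °C, PCR-amplified and read on an Illumina NextSeq500. Each hexamer's frequency of reads for a factor, divided by the matching frequency for the tag-only sample, gives the binding signal.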

The next experiment has as its target T2, ELK1 (Homo sapiens, UniProt P19419 1-428).
T2 sequence: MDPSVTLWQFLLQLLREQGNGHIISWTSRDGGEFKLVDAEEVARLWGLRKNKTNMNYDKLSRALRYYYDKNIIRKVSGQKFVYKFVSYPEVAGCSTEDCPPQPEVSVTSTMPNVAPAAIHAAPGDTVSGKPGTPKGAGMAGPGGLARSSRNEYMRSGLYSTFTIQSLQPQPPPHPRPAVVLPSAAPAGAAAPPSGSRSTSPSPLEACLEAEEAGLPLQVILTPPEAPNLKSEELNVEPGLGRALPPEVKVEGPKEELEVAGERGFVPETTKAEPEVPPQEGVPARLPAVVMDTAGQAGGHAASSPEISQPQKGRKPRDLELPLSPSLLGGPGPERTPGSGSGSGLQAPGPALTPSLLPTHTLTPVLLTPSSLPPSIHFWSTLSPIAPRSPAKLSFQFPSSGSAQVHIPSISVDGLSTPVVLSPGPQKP
The following applies: protein: recombinant; tags: N-terminal GST; dsDNA, one strand shown. The procedure, abridged:
as §1

A further experiment has as its target T3, GABPA (Homo sapiens, UniProt Q06546 1-454).
T3 sequence: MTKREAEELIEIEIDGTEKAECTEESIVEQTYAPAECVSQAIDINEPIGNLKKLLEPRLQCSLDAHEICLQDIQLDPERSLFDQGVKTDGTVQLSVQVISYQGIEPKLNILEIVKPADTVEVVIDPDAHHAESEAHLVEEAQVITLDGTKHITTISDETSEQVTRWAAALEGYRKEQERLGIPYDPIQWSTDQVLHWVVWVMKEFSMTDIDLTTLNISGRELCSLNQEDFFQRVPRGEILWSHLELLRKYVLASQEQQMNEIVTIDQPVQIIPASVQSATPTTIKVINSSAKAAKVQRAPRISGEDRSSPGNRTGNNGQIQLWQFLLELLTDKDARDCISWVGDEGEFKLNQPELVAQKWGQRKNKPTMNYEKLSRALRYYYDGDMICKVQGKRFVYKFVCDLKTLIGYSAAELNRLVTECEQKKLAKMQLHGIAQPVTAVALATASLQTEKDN
The following applies: protein: recombinant; tags: N-terminal GST; dsDNA, one strand shown. The method in brief: as §1

The target in the next experiment is T4, ERG (Homo sapiens, UniProt P11308 1-479).
T4 sequence: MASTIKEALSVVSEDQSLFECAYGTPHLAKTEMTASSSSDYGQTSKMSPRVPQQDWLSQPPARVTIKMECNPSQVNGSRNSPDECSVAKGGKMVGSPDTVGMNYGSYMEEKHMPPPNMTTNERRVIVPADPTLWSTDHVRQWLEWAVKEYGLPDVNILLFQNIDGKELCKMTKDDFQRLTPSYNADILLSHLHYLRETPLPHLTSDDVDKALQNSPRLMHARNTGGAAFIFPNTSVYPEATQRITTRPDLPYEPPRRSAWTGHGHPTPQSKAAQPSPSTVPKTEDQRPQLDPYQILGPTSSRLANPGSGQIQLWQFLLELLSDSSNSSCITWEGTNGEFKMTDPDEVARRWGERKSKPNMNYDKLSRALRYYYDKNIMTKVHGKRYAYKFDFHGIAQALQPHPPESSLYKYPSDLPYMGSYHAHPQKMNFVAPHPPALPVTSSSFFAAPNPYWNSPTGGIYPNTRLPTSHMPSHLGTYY
The following applies: protein: recombinant; tags: N-terminal GST; dsDNA, one strand shown. The procedure, abridged: as §1

The target in a further experiment is ELF1 (Homo sapiens, UniProt P32519 1-619). The following applies: protein: recombinant; tags: N-terminal GST; dsDNA, one strand shown. The procedure, abridged: as §1
Chain of ELF1 (P32519 whole entry): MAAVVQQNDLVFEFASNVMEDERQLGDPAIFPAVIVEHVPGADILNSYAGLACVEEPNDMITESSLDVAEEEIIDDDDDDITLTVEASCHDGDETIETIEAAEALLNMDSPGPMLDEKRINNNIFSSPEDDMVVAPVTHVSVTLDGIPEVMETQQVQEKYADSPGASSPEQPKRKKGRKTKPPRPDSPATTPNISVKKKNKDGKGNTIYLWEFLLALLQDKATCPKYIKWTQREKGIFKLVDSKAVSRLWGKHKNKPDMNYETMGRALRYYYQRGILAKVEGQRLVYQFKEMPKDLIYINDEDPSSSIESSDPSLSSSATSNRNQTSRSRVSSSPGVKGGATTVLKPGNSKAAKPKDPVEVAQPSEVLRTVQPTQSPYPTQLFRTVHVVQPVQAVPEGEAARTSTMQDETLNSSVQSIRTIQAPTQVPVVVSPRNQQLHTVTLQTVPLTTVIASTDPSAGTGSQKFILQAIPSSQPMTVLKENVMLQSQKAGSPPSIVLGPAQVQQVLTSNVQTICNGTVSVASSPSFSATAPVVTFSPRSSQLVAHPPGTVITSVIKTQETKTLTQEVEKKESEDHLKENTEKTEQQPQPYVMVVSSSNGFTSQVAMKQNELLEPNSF
Another experiment has as its target T5, EHF (Homo sapiens, UniProt Q9NZC4 1-300).
T5 sequence: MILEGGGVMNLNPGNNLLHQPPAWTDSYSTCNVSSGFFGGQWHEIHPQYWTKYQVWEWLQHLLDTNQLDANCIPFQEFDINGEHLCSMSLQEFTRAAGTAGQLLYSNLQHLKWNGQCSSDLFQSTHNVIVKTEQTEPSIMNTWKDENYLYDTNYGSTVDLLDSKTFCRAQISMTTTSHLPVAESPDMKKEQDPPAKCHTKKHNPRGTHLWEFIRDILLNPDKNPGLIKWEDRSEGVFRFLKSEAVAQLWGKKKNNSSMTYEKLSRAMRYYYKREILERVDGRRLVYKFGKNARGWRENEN
The following applies: protein: recombinant; tags: N-terminal GST; dsDNA, one strand shown. The procedure, abridged:
as §1

The target in another experiment is SPI1 (Homo sapiens, UniProt P17947 1-270). The following applies: protein: recombinant; tags: N-terminal GST; dsDNA, one strand shown. The procedure, abridged: as §1
Another experiment concerns the target SPIB (Homo sapiens, UniProt Q01892 1-262). The following applies: protein: recombinant; tags: N-terminal GST; dsDNA, one strand shown. The method in brief: as §1
The next experiment has as its target T6, ELK3 (Homo sapiens, UniProt P41970 1-407).
T6 sequence: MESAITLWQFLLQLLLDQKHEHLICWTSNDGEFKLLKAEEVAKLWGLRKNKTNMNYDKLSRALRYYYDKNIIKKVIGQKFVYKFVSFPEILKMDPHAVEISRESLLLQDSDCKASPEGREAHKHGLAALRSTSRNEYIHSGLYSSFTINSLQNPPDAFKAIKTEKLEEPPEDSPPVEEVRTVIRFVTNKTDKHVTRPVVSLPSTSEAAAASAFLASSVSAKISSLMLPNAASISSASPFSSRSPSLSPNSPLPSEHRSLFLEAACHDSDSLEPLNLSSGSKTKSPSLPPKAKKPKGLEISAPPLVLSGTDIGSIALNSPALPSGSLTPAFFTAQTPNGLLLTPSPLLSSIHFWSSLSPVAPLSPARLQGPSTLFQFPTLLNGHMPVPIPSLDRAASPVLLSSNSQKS
The following applies: protein: recombinant; tags: N-terminal GST; dsDNA, one strand shown. The procedure, abridged: as §1

In another experiment the target is T7, FEV (Homo sapiens, UniProt Q99581 1-238).
T7 sequence: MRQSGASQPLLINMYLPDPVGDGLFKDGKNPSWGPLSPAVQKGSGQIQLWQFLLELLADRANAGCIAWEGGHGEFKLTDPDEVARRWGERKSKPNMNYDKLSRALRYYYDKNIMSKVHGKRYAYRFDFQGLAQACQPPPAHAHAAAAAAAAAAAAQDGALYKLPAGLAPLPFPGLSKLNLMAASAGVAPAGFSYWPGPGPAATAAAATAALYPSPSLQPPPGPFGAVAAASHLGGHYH
The following applies: protein: recombinant; tags: N-terminal GST; dsDNA, one strand shown. The method in brief:
as §1

The target of the next experiment is ETV5 (Homo sapiens, UniProt P41161 1-510). The following applies: protein: recombinant; tags: N-terminal GST; dsDNA, one strand shown. The method in brief:
as §1

Another experiment deals with HSF1 (Homo sapiens, UniProt Q00613 1-529). The following applies: protein: recombinant; tags: N-terminal GST; chain copies: 3; dsDNA, one strand shown. The procedure, abridged:
as §1

A further experiment has as its target T8, SPIC (Homo sapiens, UniProt Q8N5J4 1-248).
T8 sequence: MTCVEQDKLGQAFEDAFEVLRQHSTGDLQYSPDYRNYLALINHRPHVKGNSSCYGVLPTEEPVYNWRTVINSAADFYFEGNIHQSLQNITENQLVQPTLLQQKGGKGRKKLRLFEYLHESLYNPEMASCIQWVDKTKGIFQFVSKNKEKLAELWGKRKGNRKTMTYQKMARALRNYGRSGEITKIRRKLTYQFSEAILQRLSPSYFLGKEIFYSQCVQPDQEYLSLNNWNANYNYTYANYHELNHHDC
The following applies: protein: recombinant; tags: N-terminal GST; dsDNA, one strand shown. The method in brief:
as §1

For the next experiment, the target named is ELF4 (Homo sapiens, UniProt Q99607 1-663). The following applies: protein: recombinant; tags: N-terminal GST; dsDNA, one strand shown. The procedure, abridged: as §1
Chain of ELF4 (Q99607 whole entry): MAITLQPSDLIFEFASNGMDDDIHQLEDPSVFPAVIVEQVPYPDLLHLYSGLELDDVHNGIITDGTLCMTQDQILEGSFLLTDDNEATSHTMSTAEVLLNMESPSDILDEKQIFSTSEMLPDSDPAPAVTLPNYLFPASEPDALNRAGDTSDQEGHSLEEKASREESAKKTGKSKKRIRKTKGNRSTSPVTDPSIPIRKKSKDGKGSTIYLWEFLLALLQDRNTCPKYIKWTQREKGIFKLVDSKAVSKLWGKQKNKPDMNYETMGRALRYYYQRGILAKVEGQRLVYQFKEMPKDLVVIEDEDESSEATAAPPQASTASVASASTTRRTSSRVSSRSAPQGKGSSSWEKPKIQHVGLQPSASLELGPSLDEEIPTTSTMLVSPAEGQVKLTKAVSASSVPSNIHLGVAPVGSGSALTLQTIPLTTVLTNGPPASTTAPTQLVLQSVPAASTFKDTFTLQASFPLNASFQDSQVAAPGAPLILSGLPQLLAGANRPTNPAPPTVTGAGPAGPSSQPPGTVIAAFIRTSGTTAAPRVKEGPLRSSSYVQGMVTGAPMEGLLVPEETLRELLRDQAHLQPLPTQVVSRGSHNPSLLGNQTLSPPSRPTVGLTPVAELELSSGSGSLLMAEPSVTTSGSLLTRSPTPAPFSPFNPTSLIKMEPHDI
The target in the next experiment is T9, ELK4 (Homo sapiens, UniProt P28324-2 1-405).
T9 sequence: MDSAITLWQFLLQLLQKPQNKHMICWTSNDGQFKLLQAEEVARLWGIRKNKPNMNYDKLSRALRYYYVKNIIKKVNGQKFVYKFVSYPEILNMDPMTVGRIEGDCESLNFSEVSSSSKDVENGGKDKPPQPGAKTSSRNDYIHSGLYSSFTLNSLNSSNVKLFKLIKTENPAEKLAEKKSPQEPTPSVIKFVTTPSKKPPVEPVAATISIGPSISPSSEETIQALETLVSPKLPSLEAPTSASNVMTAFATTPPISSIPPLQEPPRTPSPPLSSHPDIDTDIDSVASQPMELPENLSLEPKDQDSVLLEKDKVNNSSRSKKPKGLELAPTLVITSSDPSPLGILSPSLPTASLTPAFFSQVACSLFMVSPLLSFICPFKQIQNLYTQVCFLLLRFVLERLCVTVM
The following applies: protein: recombinant; tags: N-terminal GST; dsDNA, one strand shown. The method in brief:
as §1

Another experiment has as its target T10, ETV2 (Homo sapiens, UniProt O00321 1-342).
T10 sequence: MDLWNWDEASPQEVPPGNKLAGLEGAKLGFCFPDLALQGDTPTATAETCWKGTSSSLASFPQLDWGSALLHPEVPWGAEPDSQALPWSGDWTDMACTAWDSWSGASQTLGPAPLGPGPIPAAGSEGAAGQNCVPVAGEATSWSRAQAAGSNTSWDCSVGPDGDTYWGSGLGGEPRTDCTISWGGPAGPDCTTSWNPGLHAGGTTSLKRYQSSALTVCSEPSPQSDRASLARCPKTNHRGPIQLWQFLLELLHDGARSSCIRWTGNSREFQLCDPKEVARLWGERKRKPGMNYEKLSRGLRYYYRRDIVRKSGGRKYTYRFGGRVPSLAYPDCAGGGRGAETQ
The following applies: protein: recombinant; tags: N-terminal GST; dsDNA, one strand shown. The procedure, abridged:
as §1

Another experiment concerns the target T11, ELF3 (Homo sapiens, UniProt P78545 1-371).
T11 sequence: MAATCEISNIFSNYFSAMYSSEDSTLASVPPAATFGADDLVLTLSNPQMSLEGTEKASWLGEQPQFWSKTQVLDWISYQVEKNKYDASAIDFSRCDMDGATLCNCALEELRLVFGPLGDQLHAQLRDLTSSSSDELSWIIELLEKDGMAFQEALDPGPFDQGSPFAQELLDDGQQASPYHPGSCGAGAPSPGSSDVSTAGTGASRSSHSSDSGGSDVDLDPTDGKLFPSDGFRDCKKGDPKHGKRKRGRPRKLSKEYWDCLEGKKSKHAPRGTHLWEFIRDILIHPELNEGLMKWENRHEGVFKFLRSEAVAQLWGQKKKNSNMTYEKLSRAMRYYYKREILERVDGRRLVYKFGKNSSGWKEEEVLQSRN
The following applies: protein: recombinant; tags: N-terminal GST; dsDNA, one strand shown. The procedure, abridged:
as §1

The target of another experiment is CRX (Homo sapiens, UniProt O43186 1-299). The following applies: protein: recombinant; tags: N-terminal GST; dsDNA, one strand shown. The method in brief: as §1
Chain of CRX (O43186 whole entry): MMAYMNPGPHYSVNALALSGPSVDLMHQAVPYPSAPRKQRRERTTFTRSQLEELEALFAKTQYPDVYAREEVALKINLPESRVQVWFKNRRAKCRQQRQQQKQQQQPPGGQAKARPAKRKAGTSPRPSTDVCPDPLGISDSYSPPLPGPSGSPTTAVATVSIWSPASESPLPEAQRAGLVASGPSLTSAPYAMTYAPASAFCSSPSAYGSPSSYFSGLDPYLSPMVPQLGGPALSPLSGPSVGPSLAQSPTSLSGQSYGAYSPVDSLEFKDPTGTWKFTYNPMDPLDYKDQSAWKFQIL
The target of another experiment is ETV1 (Homo sapiens, UniProt P50549 1-477). The following applies: protein: recombinant; tags: N-terminal GST; dsDNA, one strand shown. The procedure, abridged: as §1
Chain of ETV1 (P50549 whole entry): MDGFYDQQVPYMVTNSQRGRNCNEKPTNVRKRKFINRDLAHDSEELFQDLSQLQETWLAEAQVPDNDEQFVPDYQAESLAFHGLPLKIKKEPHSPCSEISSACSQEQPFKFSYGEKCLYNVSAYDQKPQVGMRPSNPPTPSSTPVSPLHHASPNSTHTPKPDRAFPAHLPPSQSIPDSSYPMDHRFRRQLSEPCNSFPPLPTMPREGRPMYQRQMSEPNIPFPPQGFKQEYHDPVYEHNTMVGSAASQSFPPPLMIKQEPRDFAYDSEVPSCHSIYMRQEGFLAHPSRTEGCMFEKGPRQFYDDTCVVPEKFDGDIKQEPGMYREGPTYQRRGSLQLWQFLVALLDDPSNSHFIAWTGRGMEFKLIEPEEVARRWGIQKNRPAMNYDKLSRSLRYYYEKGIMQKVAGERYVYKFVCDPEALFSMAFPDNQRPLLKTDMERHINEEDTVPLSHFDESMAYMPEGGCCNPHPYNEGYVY

Chain of SPIB (Q01892 whole entry): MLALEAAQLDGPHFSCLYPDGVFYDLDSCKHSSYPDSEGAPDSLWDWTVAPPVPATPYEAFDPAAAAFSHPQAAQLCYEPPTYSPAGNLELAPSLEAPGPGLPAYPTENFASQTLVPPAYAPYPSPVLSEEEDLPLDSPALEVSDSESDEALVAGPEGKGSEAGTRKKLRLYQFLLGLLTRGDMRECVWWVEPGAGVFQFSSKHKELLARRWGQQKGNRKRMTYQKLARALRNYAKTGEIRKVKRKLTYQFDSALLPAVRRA
Chain of HSF1 (Q00613 whole entry): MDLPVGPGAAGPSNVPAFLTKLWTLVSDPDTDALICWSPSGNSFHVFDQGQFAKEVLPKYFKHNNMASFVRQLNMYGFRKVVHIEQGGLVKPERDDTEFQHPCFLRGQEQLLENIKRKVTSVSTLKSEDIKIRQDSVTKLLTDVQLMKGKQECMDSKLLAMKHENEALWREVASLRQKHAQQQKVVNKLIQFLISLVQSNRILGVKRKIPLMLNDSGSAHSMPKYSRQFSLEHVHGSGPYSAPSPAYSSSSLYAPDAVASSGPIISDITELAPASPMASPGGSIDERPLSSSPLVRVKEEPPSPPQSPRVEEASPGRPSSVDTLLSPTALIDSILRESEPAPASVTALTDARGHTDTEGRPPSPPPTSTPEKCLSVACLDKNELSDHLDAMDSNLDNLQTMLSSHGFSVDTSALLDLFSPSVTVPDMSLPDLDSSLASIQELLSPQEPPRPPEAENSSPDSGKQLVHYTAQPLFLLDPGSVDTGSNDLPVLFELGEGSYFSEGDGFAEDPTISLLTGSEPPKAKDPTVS
Chain of ETV5 (P41161 whole entry): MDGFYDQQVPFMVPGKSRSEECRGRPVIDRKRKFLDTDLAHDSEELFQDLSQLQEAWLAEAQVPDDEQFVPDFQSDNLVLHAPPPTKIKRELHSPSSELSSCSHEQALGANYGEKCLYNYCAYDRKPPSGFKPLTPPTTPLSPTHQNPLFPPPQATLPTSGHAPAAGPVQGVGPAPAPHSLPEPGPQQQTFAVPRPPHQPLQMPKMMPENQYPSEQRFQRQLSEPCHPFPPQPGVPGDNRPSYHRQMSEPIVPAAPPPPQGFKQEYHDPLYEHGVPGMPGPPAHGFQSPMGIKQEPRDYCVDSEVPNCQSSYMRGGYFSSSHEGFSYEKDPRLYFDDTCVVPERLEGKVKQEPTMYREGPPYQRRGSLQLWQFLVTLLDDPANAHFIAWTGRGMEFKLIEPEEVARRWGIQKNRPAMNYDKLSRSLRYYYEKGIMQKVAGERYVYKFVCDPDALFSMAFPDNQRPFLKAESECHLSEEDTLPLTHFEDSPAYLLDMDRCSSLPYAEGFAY

For the sequence TCCTGA, the binding signal in the experiment with FLI1 was 1.43 fold enrichment (6-mer frequency, TF over GST control); in the experiment with ELK1, 1.45 fold enrichment (6-mer frequency, TF over GST control); in the experiment with GABPA, 1.47 fold enrichment (6-mer frequency, TF over GST control); with ERG, 1.5 fold enrichment (6-mer frequency, TF over GST control); with ELF1, 1.41 fold enrichment (6-mer frequency, TF over GST control); in the experiment with EHF, 1.45 fold enrichment (6-mer frequency, TF over GST control). Also, the binding signal was 1.47 fold enrichment (6-mer frequency, TF over GST control) with SPI1; 1.46 fold enrichment (6-mer frequency, TF over GST control) in the experiment with SPIB; 1.54 fold enrichment (6-mer frequency, TF over GST control) in the experiment with ELK3; 1.31 fold enrichment (6-mer frequency, TF over GST control) in the experiment with FEV; 1.53 fold enrichment (6-mer frequency, TF over GST control) with ETV5; 1.57 fold enrichment (6-mer frequency, TF over GST control) with HSF1. In addition, the binding signal in the experiment with SPIC was 1.32 fold enrichment (6-mer frequency, TF over GST control); with ELF4 it was 1.39 fold enrichment (6-mer frequency, TF over GST control); with ELK4, 1.29 fold enrichment (6-mer frequency, TF over GST control); in the experiment with ETV2, 1.66 fold enrichment (6-mer frequency, TF over GST control); in the experiment with ELF3 it was 1.39 fold enrichment (6-mer frequency, TF over GST control); with CRX it was 1.25 fold enrichment (6-mer frequency, TF over GST control). In addition, the binding signal with ETV1 is 1.49 fold enrichment (6-mer frequency, TF over GST control).
